Source: PubChem BioAssay AID1159580 (chemical genetic matrix, 2015)
“And” between values parts separate entries of the source, which are not always exact repeats. Identical values can stand only once. In all, about 5,500 compounds went through this assay and about 2,000 (36%) were called active. About 18% were inconclusive and are not listed. No stated cut-off is given here; in the data, active means normalized growth mostly below about 0.91 (no sharp cut-off); inconclusive means no clear call, values can overlap the other calls; inactive means mostly above about 0.92. The list shows a part of the results.

Assay: chemical genetic growth profiling, strain panel (AID 1159580);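 further: tested at 20 µM; growth read once vehicle control cultures reached saturation at 30 °C; 1 = growth at the plate median or of vehicle wells; lower values mean less growth of the strain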
Settings: S. cerevisiae deletion strains, growth OD

Measured: normalized growth

C=CC1=C(C)/C(=C/c2[nH]c(Cc3[nH]c(/C=C4\NC(=O)C(C)=C4C=C)c(C)c3CCC(=O)O)c(CCC(=O)O)c2C)NC1=O
inactive: locus YAL013W, strain DEP1, active compounds read low 1.02 | locus YAL021C, strain ccr4, active compounds read low 0.949 | locus YAL026C, strain drs2, active compounds read low 0.982 | locus YAL030W, strain snc1, active compounds read low 0.996 | locus YBL061C, strain skt5, active compounds read low 0.993 | locus YBR009C, strain hhf1, active compounds read low 1.03 | locus YBR021W, strain FUR4, active compounds read low 1.02 | locus YBR023C, strain chs3, active compounds read low 0.993 | locus YBR171W, strain sec66, active compounds read low 0.982 | locus YBR229C, strain ROT2, active compounds read low 1.01 | locus YBR231C, strain swc5, active compounds read low 1 | locus YBR279W, strain paf1, active compounds read low 0.995 | locus YCL011C, strain gbp2, active compounds read low 0.984 | locus YCL016C, strain dcc1, active compounds read low 0.994 | locus YCL029C, strain bik1, active compounds read low 1.02 | locus YCL061C, strain MRC1, active compounds read low 0.978 | locus YCL069W, strain vba3, active compounds read low 0.986 | locus YCR088W, strain abp1, active compounds read low 0.98 | locus YDL005C, strain med2, active compounds read low 0.981 | locus YDL035C, strain GPR1, active compounds read low 1.02 | locus YDL040C, strain nat1, active compounds read low 0.979 | locus YDL074C, strain BRE1, active compounds read low 1.03 | locus YDL101C, strain DUN1, active compounds read low 1.01 | locus YDL134C, strain PPH21, active compounds read low 1.02 | locus YDL185W, strain tfp1, active compounds read low 1.01 | locus YDL192W, strain arf1, active compounds read low 1.02 | locus YDR001C, strain nth1, active compounds read low 0.979 | locus YDR069C, strain doa4, active compounds read low 0.998 | locus YDR101C, strain arx1, active compounds read low 1.03 | locus YDR137W, strain rgp1, active compounds read low 0.931 | locus YDR159W, strain sac3, active compounds read low 1.02 | locus YDR162C, strain NBP2, active compounds read low 1.04 | locus YDR195W, strain ref2 0.992 | locus YDR297W, strain sur2, active compounds read low 0.978 | locus YDR318W, strain mcm21, active compounds read low 1.02 | locus YDR334W, strain swr1, active compounds read low 0.955 | locus YDR335W, strain msn5, active compounds read low 0.974 | locus YDR388W, active compounds read low 1.02 | locus YDR392W, strain spt3, active compounds read low 0.916 | locus YDR502C, strain sam2, active compounds read low 1 | locus YEL003W, strain gim4, active compounds read low 0.981 | locus YEL037C, strain rad23, active compounds read low 0.984 | locus YEL061C, strain CIN8 (second series), active compounds read low 0.989 | locus YEL061C, strain CIN8, active compounds read low 1 | locus YER015W, strain faa2, active compounds read low 0.99 | locus YER016W, strain bim1, active compounds read low 0.992 | locus YER110C, active compounds read low 1.01 | locus YER111C, strain swi4, active compounds read low 1 | locus YER155C, strain BEM2 (second series), active compounds read low 1.02 | locus YER155C, strain BEM2, active compounds read low 1.01 | locus YER167W, strain BCK2, active compounds read low 1.01 | locus YFR010W, strain ubp6, active compounds read low 0.985 | locus YGL078C, strain dbp3, active compounds read low 1.04 | locus YGL086W, strain mad1, active compounds read low 1.03 | locus YGL167C, strain pmr1, active compounds read low 0.995 | locus YGL173C, strain kem1, active compounds read low 0.975 | locus YGL227W, strain vid30, active compounds read low 0.994 | locus YGL240W, strain doc1, active compounds read low 1.02 | locus YGL248W, strain PDE1, active compounds read low 1.02 | locus YGL253W, strain hxk2, active compounds read low 1.01 | locus YGR078C, strain PAC10, active compounds read low 1 | locus YGR135W, strain pre9, active compounds read low 0.993 | locus YGR252W, strain gcn5, active compounds read low 0.99 | locus YHR013C, strain ard1, active compounds read low 0.97 | locus YHR027C, strain rpn1, active compounds read low 0.987 | locus YHR030C, strain SLT2, active compounds read low 1.01 and 1.03 | locus YHR079C, strain IRE1 (second series), active compounds read low 1.01 | locus YHR079C, strain IRE1, active compounds read low 1.04 | locus YHR094C, strain hxt1, active compounds read low 1.01 | locus YHR129C, strain ARP1, active compounds read low 1 | locus YHR142W, strain chs7, active compounds read low 0.932 | locus YHR200W, strain rpn10, active compounds read low 1.02 | locus YIL066C, strain RNR3, active compounds read low 1.02 | locus YIL073C, strain SPO22, active compounds read low 1.15 | locus YIL125W, strain kgd1, active compounds read low 1.05 | locus YIR030C, strain dcg1, active compounds read low 1.02 | locus YJL092W, strain hpr5, active compounds read low 0.961 | locus YJL095W, strain BCK1 (second series), active compounds read low 0.994 | locus YJL095W, strain BCK1, active compounds read low 1.02 and 0.973 | locus YJL115W, strain asf1, active compounds read low 0.978 | locus YJL129C, strain trk1, active compounds read low 0.97 | locus YJL134W, strain LCB3, active compounds read low 1.01 | locus YJL154C, strain vps35, active compounds read low 0.982 | locus YJL164C, strain tpk1, active compounds read low 0.973 | locus YJL166W, strain qcr8, active compounds read low 0.997 | locus YJL168C, strain set2, active compounds read low 1.01 | locus YJL187C, strain SWE1 (second series), active compounds read low 0.998 | locus YJL187C, strain SWE1, active compounds read low 0.983
